From PubChem BioAssay
GC-B act = GC-B (human) receptor activation | HEK293-GC-B cells, CNP EC30, cGMP TR-FRET; 0% at EC30 CNP, 100% saturating CNP | activation, % at 10 µM | 370,000 tested, 0.11% active | AID 1920062;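 active = activation at 10 µM reaching about 35% in either raw or pattern-adjusted values, limit read from the data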
ADAM10 inh = ADAM10 inhibition, QFRET primary screen. 370,000 tested, 0.62% active. recombinant ADAM10, EDANS/DABCYL FRET peptide cleavage, 3 h. inhibition, % at 7 µM;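 active = inhibition above a per-campaign cutoff equal to the mean of compounds falling between control-based bounds plus 3 SD, cut at about 20% in these data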
Target sequence (O14672 214-748 limits assumed): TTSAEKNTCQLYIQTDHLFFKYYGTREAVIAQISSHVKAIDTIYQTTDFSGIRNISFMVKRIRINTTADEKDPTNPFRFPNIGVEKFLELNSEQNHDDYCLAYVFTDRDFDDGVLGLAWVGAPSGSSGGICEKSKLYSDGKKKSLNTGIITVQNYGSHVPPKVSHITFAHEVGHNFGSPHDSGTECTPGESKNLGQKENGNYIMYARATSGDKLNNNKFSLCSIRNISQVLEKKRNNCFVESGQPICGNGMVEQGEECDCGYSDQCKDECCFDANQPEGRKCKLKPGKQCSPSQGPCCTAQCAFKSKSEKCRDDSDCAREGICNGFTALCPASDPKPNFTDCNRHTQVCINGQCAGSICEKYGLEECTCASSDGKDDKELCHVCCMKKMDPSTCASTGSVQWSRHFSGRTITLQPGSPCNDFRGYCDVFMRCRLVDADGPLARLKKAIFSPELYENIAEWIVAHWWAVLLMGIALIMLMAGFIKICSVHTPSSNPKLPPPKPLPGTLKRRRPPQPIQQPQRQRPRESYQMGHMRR
GC-A act = GC-A (human) enzyme activation; P16066; HEK293 GC-A cells, cGMP TR-FRET, EC30 ANP; 0% at EC30 ANP, 100% saturating ANP; 370,000 tested, 0.14% active; activation, % at 10 µM; in the data active = activation above about 40%
ADAM17 inh = ADAM17 inhibition, QFRET primary screen. recombinant ADAM17, EDANS/DABCYL FRET peptide cleavage. inhibition, % at 6.95 µM. 370,000 tested, 0.83% active;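 active = inhibition above the mean of compounds lying between control limits plus 3 SD, set per campaign, cut at about 8.5% in these data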
FAS-TE inh = blocks the thioesterase domain of human fatty acid synthase. P49327. recombinant FAS-TE, OMFH fluorogenic substrate, fluorescence endpoint. inhibition, % at 15 µM. 360,000 tested, 0.67% active. AID 602261;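 active = compounds whose normalised, plate-corrected inhibition of enzyme fluorescence in the single-dose primary screen is 50% or more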
ADAM10 confirm = human ADAM10 inhibition, confirmation | inhibition, % at 6.95 µM | AID 743208 | 2,100 tested, 1% active | ADAM10 QFRET peptide cleavage, EDANS fluorescence | shares compounds with ADAM10 inh;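 active = inhibition above about 20% chosen separately for each screening run, limit read from the data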
ADAM17 ctr = ADAM17 inhibition, counter-screen for ADAM10 exosite hits; 2,100 tested, 0.5% active; inhibition, % at 6.95 µM; shares compounds with ADAM10 inh; AID 743214; ADAM17 QFRET peptide cleavage, EDANS fluorescence;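 active = mean triplicate inhibition above the solvent-only control wells' mean plus 3 SD, cut at about 12% in these data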
ADAM10 counter = counter-screen for ADAM17 exosite inhibitors: inhibitors of human ADAM10. inhibition, % at 6.95 µM. 2,900 tested, 47% active. shares compounds with ADAM17 inh. AID 743256. recombinant ADAM10, EDANS/DABCYL FRET peptide cleavage, 3 h;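 active = mean inhibition over the triplicate runs exceeds the activity threshold set in the earlier primary screen, cut at about 20% in these data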
ADAM17 confirm = confirmation of inhibitors of human ADAM17. inhibition, % at 6.95 µM. recombinant ADAM17, EDANS/DABCYL QFRET peptide cleavage. 2,900 tested, 65% active. shares compounds with ADAM17 inh. AID 743257;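 active = mean inhibition across replicates above the hit cutoff set in the primary screen, cut at about 8.5% in these data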
A number is an active result; n = inactive; x = not tested or not shown; ! = not active in a repeat. Hits are enriched below; roughly 2% of the tested compounds scored in any of these assays.

SMILES	GC-B act	ADAM10 inh	GC-A act	ADAM17 inh	FAS-TE inh	ADAM10 confirm	ADAM17 ctr	ADAM10 counter	ADAM17 confirm
CC[C@@]12C(=O)N(c3ccccc3)C(=O)N1[C@H](c1cccc(C)c1)[C@@H]1C(=O)N(Cc3ccccc3)C(=O)[C@@H]12	n	n	n	n	n	x	x	x	x
CC(=O)C1(C(=O)NCc2ccccc2)CC(c2ccccn2)=NO1 (centres undefined)	n	n	n	n	x	x	x	x	x
O=C(NCC(c1ccccc1)c1ccccc1)[C@H](Cc1c[nH]c2ccccc12)NC1(C(=O)NC2CCCCC2)CCC1	n	24	n	14	x	n	n	34	24
COc1ccc(N(C)S(=O)(=O)c2cccc(C(=O)Nc3nc(C)cs3)c2)cc1	n	n	n	n	n	x	x	x	x
CC(O)(c1ccc(F)c(F)c1)c1nc(-c2ccc(F)c(Cl)c2)cs1 (centres undefined)	n	22	n	n	n	n	n	x	x
COC(=O)CN1C(=S)N(Cc2ccccc2)C(=O)C1CC(=O)Nc1ccc(Br)cc1 (centres undefined)	n	23	n	12	n	n	n	27	13
CC(C)C[C@H](NC(=O)c1[nH]cnc1C(=O)N[C@@H](C)c1ccccc1)C(=O)OC(C)(C)C	n	24	n	n	n	n	n	x	x
C=CCN=C1NC(c2cccc(F)c2)C(C(=O)OC)=C(C)N1Cc1cccc(C(F)(F)F)c1 (centres undefined)	n	n	n	n	x	x	x	x	x
CCOC(=O)C1CCN(C(=O)C(C)(C)NC(=O)Nc2ccc(N(C)C)cc2)CC1	n	n	n	n	x	x	x	x	x
O=C(CSc1nn(-c2ccccc2)c(=S)s1)Nn1cnnc1	n	n	n	n	n	x	x	x	x
CCOC(=O)c1c(C)[nH]c(C)c1S(=O)(=O)N1CCN(c2cccc(C)c2)C(C)C1 (centres undefined)	n	20.2	n	9.1	n	n	n	n	n
Cn1c(CNc2ccccc2F)nc2ccccc21	n	n	n	n	x	x	x	x	x
CC1(C)CC(=O)C=C(Nc2ccccc2NC(=O)c2cc(Cl)ccc2F)C1	n	n	n	n	x	x	x	x	x
O=C(O)c1cccc2cc(-c3ccccc3)oc(=O)c12	n	n	n	n	n	x	x	x	x
CC12CN(C(=O)c3ccc([N+](=O)[O-])cc3)CC(C)(CN(C(=O)c3ccc([N+](=O)[O-])cc3)C1)C2=O	n	n	n	n	x	x	x	x	x
Clc1ccc(CSc2nnc(-c3cccs3)o2)cc1Cl	n	n	n	n	x	x	x	x	x
CC(C)C[C@H](NC(=O)c1nc[nH]c1C(=O)NCCCCCNC(=O)OC(C)(C)C)C(=O)OCc1ccccc1	n	29	n	14	n	n	n	42	21
O=C(CN(c1cccc(Br)c1)S(=O)(=O)c1ccccc1)N/N=C/c1cc([N+](=O)[O-])ccc1O	n	27	n	16	n	n	n	28	17
COc1cc(/C=N/O)cc(Br)c1OCc1ccc(Cl)cc1	n	21	n	8.9	n	n	n	21	11
COC(=O)c1ccc2nc(-c3ccc(Cl)cc3)c(Cc3ccccc3)n2c1	n	n	n	n	x	x	x	x	x
COC(=O)C1=C(C)N(Cc2ccc(Cl)cc2)C(=S)NC1c1cccc(OC)c1 (centres undefined)	n	21.9	n	n	x	n	n	x	x
COc1cccc(-c2ccc(CC[C@H]3O[C@H]4CC[C@@H](CO)O[C@H]4C[C@H]3NC(=O)c3cnccn3)cc2)c1	n	n	n	n	x	x	x	x	x
CN(C)c1ccc(NS(=O)(=O)c2ccc(Cl)cc2)cc1	n	34	n	13	n	n	n	n	n
C#CCN(C[C@H]1[C@H](OC(=O)NC2CC2)[C@H](OC(=O)NC2CC2)C[C@H]2C(=O)N(c3ccccc3)C(=O)[C@@H]12)S(=O)(=O)c1ccc(C)cc1	n	n	n	n	n	x	x	x	x
COc1ccccc1-n1c(SCC(=O)Nc2ccc(Br)cc2)nc(O)cc1=O	n	28	n	8.7	n	n	n	n	n
SMILES	GC-B act	ADAM10 inh	GC-A act	ADAM17 inh	FAS-TE inh	ADAM10 confirm	ADAM17 ctr	ADAM10 counter	ADAM17 confirm
CCCn1c(CCNc2nc(-c3ccc(Cl)c([N+](=O)[O-])c3)cs2)nc2cc(Cl)c(Cl)cc21	n	n	n	n	n	x	x	x	x
COC(=O)[C@@]12CCCCC3=C1N(CCC3)C(=O)[C@H]2CC(=O)N1CCSCC1	n	n	n	n	x	x	x	x	x
Cc1cc(F)ccc1C(O)c1ncc(-c2cccc(OCc3ccccc3)c2)[nH]1 (centres undefined)	n	29	n	9.7	n	n	n	39	20
C/C(CC(=O)Nc1cc(Cl)ccc1Cl)=N\NC(=O)COc1cccc(C)c1	n	20	n	n	n	n	n	x	x
C=CC[C@@H](CC(=O)N[C@@H](CO)Cc1ccccc1)C(=O)N[C@H](COC(=O)[C@@H](CC=C)CC(=O)OC(C)(C)C)Cc1c[nH]c2ccccc12	n	26.5	n	8.7	n	n	n	39.0	18.5
CNC(=O)c1ccc(NC(=O)C2CCN(c3ncnc4sc(C)c(C)c34)CC2)cc1	n	n	n	n	n	x	x	x	x
COC(=O)C1=CC[C@@H](NC(=O)OC(C)(C)C)[C@H](O)[C@H]1O[Si](C)(C)C(C)(C)C	n	22	n	9.9	x	n	n	n	n
O=C(NCCc1c[nH]c2ccccc12)c1ccc(Sc2ccccc2Cl)c([N+](=O)[O-])c1	n	23	n	9.1	x	n	n	27	19
CC(O)[C@H]1CNCCN1CC1(c2ccccc2)CC1 (some centres undefined)	n	20	n	11	n	n	n	n	n
O=C1N(CCCO)CCC12CCC(c1ccccc1)CC2 (centres undefined)	n	87.8!	n	n	x	n	n	x	x
C[C@H]1CN([C@@H](C)CO)C(=O)c2c(c3ccccc3n2C)-c2ccccc2CO[C@H]1CN(C)C(=O)Nc1cccc(F)c1	n	n	n	n	x	x	x	x	x
C=CC[C@@H](CC(=O)N(CCO)Cc1ccccc1)C(=O)N[C@H](COC(=O)[C@@H](CC=C)CC(=O)OC(C)(C)C)Cc1c[nH]c2ccccc12	n	24.7	n	13.5	n	n	n	32.9	15.9
CCOC(=O)c1ccc(NC(=S)NCCc2ccccc2)cc1	n	46	n	11	n	n	n	21	11
C[N+]1=C(N)NC2=C3CCCCC3n3c(=O)n(-c4ccccc4)c(=O)n3C2C1 (centres undefined)	n	n	n	n	x	x	x	x	x
